Screening results as filed in PubChem BioAssay.
GRP78 ERSR act: induces the endoplasmic reticulum stress response in human glioma cells. U87-MG GRP78 promoter luciferase reporter, 16 h. Potency, µM, usual class: activators. 420,000 compounds, 0.02% hits. AID 602332; active = well fitted activation curve with a large enough effect; inconclusive = small, poorly fitted or top-dose-only effect; inactive = no such curve, though single readings can be large or run the other way; note: series mostly up to about 76 µM; nearly all actives have a fitted effect of over 35% in size
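ERSR induction read as luciferase luminescence (Bright-Glo, 10 min at room temperature) in stably transfected human U87-MG glioma cells exposed to compounds for 16 h, using GRP78 as sensor.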
D1 PAM: human D1 dopamine receptor positive modulation; P21728; HEK293 TREx D1 cells, calcium flux, dopamine EC20 potentiation; potentiation, % at 10 µM; 360,000 compounds, 0.036% hits; AID 504651; in the data active = potentiation above about 30%
TRHR PAM: allosteric enhancers of human TRH receptor; P34981; TRHR cells, fluo-8 calcium fluorescence, EC20 TRH enhancement; enhancement, % at 2 µM; 360,000 compounds, 0.66% hits; AID 493056; in the data active = enhancement above about 30%
Target sequence (P34981 whole entry, looked up): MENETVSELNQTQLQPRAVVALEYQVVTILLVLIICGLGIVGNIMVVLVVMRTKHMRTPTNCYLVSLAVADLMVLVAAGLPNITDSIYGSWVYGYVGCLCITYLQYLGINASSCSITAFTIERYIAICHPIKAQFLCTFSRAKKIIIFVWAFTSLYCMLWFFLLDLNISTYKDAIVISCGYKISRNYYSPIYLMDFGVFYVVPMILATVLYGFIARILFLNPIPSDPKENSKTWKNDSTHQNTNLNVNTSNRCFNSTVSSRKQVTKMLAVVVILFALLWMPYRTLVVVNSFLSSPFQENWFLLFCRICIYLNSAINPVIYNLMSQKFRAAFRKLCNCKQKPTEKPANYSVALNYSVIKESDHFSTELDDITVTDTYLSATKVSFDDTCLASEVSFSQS
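TRHR-expressing cells loaded with fluo-8 calcium dye were read kinetically (ex 480/em 530) during compound addition, then stimulated with an EC20 of TRH (10 nM final). Enhancement of the Gq-mediated intracellular calcium response was scored.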
D1 antag: antagonists of human D1 dopamine receptor | HEK293 TREx D1 cells, calcium flux, dopamine EC80; active compounds read low | activity change, negative = inhibition, % at 10 µM | 360,000 compounds, 3.2% hits | AID 504652; in the data active = activity change below about -30%
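Using tetracycline-induced force-coupled D1 Hek293 cells and a calcium dye, signals were followed for 180 s after compound, then for 180 s after EC80 dopamine, to detect inhibitors.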
D1 ag: human D1 receptor agonism; P21728; HEK293 T-REx D1 cells, calcium flux, agonist mode; activation, % at 2 µM; 360,000 compounds, 1% hits; AID 504660
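Agonism was scored from calcium flux recorded over 180 s (1 read/s) after pintool compound addition, following a 10-cycle baseline. Cells were inducible force-coupled HEK293 TREx D1, plated overnight at 30 C and loaded with no-wash calcium dye.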
TRHR ag: activates the human TRH receptor | TRHR cells, calcium flux fluo-8, FDSS agonist mode | 360,000 compounds, 0.18% hits | P34981 | activation, % at 2 µM
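In this calcium-flux screen, cells bearing human TRHR are dye-loaded with fluo-8, baselined for 10 cycles, then exposed to library compounds; positive kinetic calcium responses during the agonist phase mark hits, with TRH as control.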
Of the large screens only hits and unclear results are named; the others gave an inactive call; ! = a repeat was not active. An excerpt weighted towards active compounds, which were near 4% of everything screened. Cut-off read from the data, not from the text of the source, unless noted: active = activation above about 30%; inactive = the rest.

O=C(c1cc(-c2ccc(F)cc2)nc2ccccc12)N1CCN(C2CCS(=O)(=O)C2)CC1 (configuration not stated)	D1 antag -32
CC(CCc1ccccc1)NC(=O)/C=C/c1ccc(Cl)cc1 (configuration not stated)	D1 antag -86.4
COc1ccc(C23CC4CC(CC(C4)C2)C3)cc1C(=O)NCCN(C)C	D1 ag 39
Cc1ccc(N(C)S(=O)(=O)c2ccc(-c3coc(C)n3)cc2)cc1	D1 antag -38.6
O=C(/C=C/c1ccc2c(c1)OCO2)NCCSCc1ccc(Cl)cc1Cl	none
COc1ccc(CNC(=O)c2cc3cc(OC)ccc3oc2=O)cc1	none
O=C(O)CCc1ccc(-c2ccc(Br)cc2)n1-c1cccc(O)c1	none
CC(C)(C)OC(=O)N[C@@H](Cc1c[nH]c2ccccc12)c1nnc(SCC(N)=O)o1	none
COC(=O)c1ccccc1NC(=O)c1cc2cc(C)ccc2n1C	none
CC(C)(C)Cn1nc(-c2ccc(Cl)cc2)c2c(N)ncnc21	none (no result: D1 PAM, TRHR PAM, D1 antag, D1 ag, TRHR ag)
O=C(NNC(=O)c1ccc(Cl)cc1Cl)Nc1ccccc1	D1 antag -38
Cc1c(Cl)cccc1NC(=S)NC1CCN(Cc2ccccc2)CC1	D1 antag -33
O=[N+]([O-])c1ccc(O)c(/C=N/NC2=NS(=O)(=O)c3ccccc32)c1	none
Cc1ccc(S(=O)(=O)NNC(=O)Nc2ccc(C)c(C)c2)c(C)c1	D1 antag -35
COc1cccc(CNS(=O)(=O)c2cc3c(cc2C)NC(=O)CO3)c1	D1 antag -32.4
CC(CCc1ccccc1)NC(=O)c1nnc(Cc2ccc(F)cc2)o1 (configuration not stated)	none
CCCCCCn1c(SCC(C)C)nc2c1c(=O)[nH]c(=O)n2C	none
Cc1cc(C)n(C(=O)CCCC(=O)n2nc(C)cc2C)n1	D1 antag -31.6
CC(=O)c1ccc(NS(=O)(=O)c2ccc(CC(C)C)cc2)cc1	D1 ag 40
Fc1ccccc1N1CCN(CC2CC3C=CC2C3)CC1 (configuration not stated)	none
CC(Oc1ccc(C(=O)c2ccccc2)cc1)C(=O)Nc1ccc(S(N)(=O)=O)cc1 (configuration not stated)	D1 ag 38
Cc1cccnc1CCNC(=O)CCc1nnc(-c2ccccc2)o1	none
COc1ccc(CC(=O)Nc2cccc(SC)c2)cc1	none
C#CCOCCOCCOCCNc1nc(N2CCN(C(=O)[C@H](Cc3cc4ccccc4[nH]3)n3cc([C@@H](N)C(C)CC)nn3)CC2)nc(N2CCN(C(=O)[C@H](CCCCN)n3cc([C@@H](N)CO)nn3)CC2)n1 (some centres not stated)	D1 antag -35 (no result: GRP78 ERSR act)
Nc1nnc(SCC(=O)OCC(=O)Nc2ccccc2F)s1	D1 antag -56
CCSc1nc2ccccc2n1C(=O)c1ccc(S(=O)(=O)N2CCCCC2)cc1	none
NS(=O)(=O)c1ccc(CCNC(=O)COc2ccc3c4c(c(=O)oc3c2)CCC4)cc1	none
COc1ccc(NC(=O)CSC2=NCCN2)cc1	D1 antag -30
COCCN1CCn2c(nc3cc(NC(=O)Cn4nc(C)c5ccccc5c4=O)ccc32)C1	none
CCCN(CC1CC1)C(=O)COC(=O)c1[nH]c(C)c(C(=O)OCC)c1C	D1 ag 30.1
COc1ccc(Cl)cc1S(=O)(=O)Nc1cccc(-c2ccc(N3CCOCC3)nn2)c1	TRHR PAM 32.1
COc1cc(Cl)c(NS(=O)(=O)c2ccc3c(c2)CC(C)N3C(=O)C2CCC2)c(OC)c1 (configuration not stated)	D1 antag -31
COc1ccc(CN2CCn3ncc(C(=O)Nc4cccc(C)c4)c3C2=O)cc1	none
O=C(O)COc1ccc(C(=O)c2ccccc2)cc1	D1 antag -30
CCOC(=O)C1=CC[C@]2(C)c3c(c4ccccc4n3C)C(=O)C1N2C	D1 antag -45
C=CCNc1nc(N)c(C(=C(C#N)C#N)c2ccc(Br)cc2)s1	D1 antag -32
CC(C)OC(=O)/C(C#N)=C\c1cccnc1	none
O=C(NN=C1CCCCC1)NC1CCCCC1	D1 antag -85
COc1ccc(-n2c(C)cc(C(=O)Cn3nnc4ccccc4c3=O)c2C)cc1	none
COCCN(C(=O)c1cccc(-n2cnnn2)c1)c1c(N)n(CC(C)C)c(=O)[nH]c1=O	D1 antag -40
O=C(NCc1ccco1)C1CCN(C(=O)c2cc3sccc3n2Cc2ccc(F)cc2)CC1	D1 antag -32
Cc1cccc(C)c1NC(=O)NN(C(=O)c1ccccc1)C(C)(C)C	none
CCCC(=O)O	none (no result: D1 PAM, TRHR PAM, D1 antag, D1 ag, TRHR ag)
COc1cccc(N2C(N)=NC(N)=NC2(C)C)c1	D1 antag -54
CC(NC(=O)CCSCCC(=O)NC(C)c1ccccc1)c1ccccc1 (configuration not stated)	D1 antag -45
CC(C)c1ccc(NC(=O)COC(=O)CSc2nnc(N)s2)cc1	none
O=C(CCN=C1NS(=O)(=O)c2ccccc21)OCC(=O)c1ccc(F)cc1	none
O=C(Nc1ccc(Cl)cc1C(F)(F)F)C(Sc1nnc(-c2cccs2)o1)c1ccccc1 (configuration not stated)	none
CN(C)S(=O)(=O)c1ccc(C(=O)/C=C/c2cccnc2)cc1	none
N=c1oc2ccccc2cc1C(=O)NC1CCCCCC1	none
Cc1ccc(-c2nc(N)sc2CC(=O)OCC(=O)NC2CCCC(C)C2C)cc1 (configuration not stated)	D1 antag -41
CSc1nnc2c3ccccc3n(Cc3ccccc3)c2n1	D1 antag -56
O=C(NCCc1ccccc1)Nc1cccc(Cl)c1	none
